Results reported in PubChem BioAssay (NCI).
Compounds without any hit were thinned out: in the full panel of roughly 79,000, 15% have a hit. Calls of active or inactive are those of the source. Cut-off read from the data, not from the text of the source: active = growth inhibition above about 70%; inactive = the rest.

Experiments:
[1] = NCI Yeast Anticancer Drug Screen. Data for the rad52 strain (AID 147);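 note: 0% = growth of vehicle-treated control cultures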; settings: S. cerevisiae rad52 mutant growth inhibition, active compounds read high
How it was run: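 Growth of repair-deficient yeast cells was compared between compound-treated and vehicle-treated cultures to give percent inhibition.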

[2] = NCI Yeast Anticancer Drug Screen. Data for the rad50EPP+ strain (AID 151);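 note: 0% = growth of vehicle-treated control cultures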; settings: S. cerevisiae rad50 mutant strain, active compounds read high
How it was run: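 Measured: growth inhibition of rad50EPP+ yeast. Reference: vehicle-treated controls. Screen uses strains with defined genetic alterations in DNA damage repair or cell cycle control.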

[3] = NCI Yeast Anticancer Drug Screen. Data for the mgt1 strain (AID 153); settings: S. cerevisiae mgt1 mutant growth inhibition, active compounds read high
How it was run: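 Compounds were applied to mgt1 mutant yeast, and growth was then compared against vehicle-treated control cultures to give percent inhibition.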

[4] = NCI Yeast Anticancer Drug Screen. Data for the rad50 strain (AID 155);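 note: 0% = growth of vehicle-only cultures of the same strain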; settings: S. cerevisiae rad50 strain growth inhibition, active compounds read high
How it was run: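 Cells are treated with compound, grown, and their growth is then scored against vehicle-only cultures of the same repair-deficient yeast strain.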

[5] = NCI Yeast Anticancer Drug Screen. Data for the mec2-1 strain (AID 157); settings: S. cerevisiae mec2-1 strain, active compounds read high
How it was run: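 Compounds were applied to mec2-1 yeast cells. Their growth was then compared with that of vehicle-treated cultures to give growth inhibition.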

[6] = NCI Yeast Anticancer Drug Screen. Data for the rad14 strain (AID 159);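 note: 0% = growth of vehicle-treated control cultures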; settings: S. cerevisiae rad14 strain growth inhibition, active compounds read high
How it was run: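 Readout: yeast growth inhibition, referenced to vehicle-only cultures. Strain bears a defined alteration in DNA damage repair.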

[7] = NCI Yeast Anticancer Drug Screen. Data for the sgs1 mgt1 strain (AID 161);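 note: 0% = growth of cultures given vehicle only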; settings: S. cerevisiae sgs1 mgt1 strain, active compounds read high
How it was run: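 Yeast cells carrying a defined DNA-repair defect were exposed to test compounds. Growth inhibition was measured relative to vehicle-treated controls.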

[8] = NCI Yeast Anticancer Drug Screen. Data for the CLN2oe strain (AID 163);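 note: 0% = growth of vehicle-only control cultures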; settings: S. cerevisiae CLN2oe strain, active compounds read high
How it was run: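 Cells of an engineered yeast line with disturbed cell-cycle regulation are treated with compound. Inhibition of growth is then calculated relative to the vehicle-treated reference.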

[9] = NCI Yeast Anticancer Drug Screen. Data for the cln2 rad14 strain (AID 165);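 note: 0% = growth equal to vehicle treated cultures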; settings: S. cerevisiae cln2 rad14 strain, active compounds read high
How it was run: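 Strain: cln2 rad14 yeast, altered in cell cycle control and DNA damage repair. Read-out: growth inhibition vs vehicle.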

[10] = NCI Yeast Anticancer Drug Screen. Data for the bub3 strain (AID 167); settings: S. cerevisiae bub3 mutant strain, active compounds read high
How it was run: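 Part of a panel of yeast mutants defective in DNA damage repair or cell cycle regulation. Each strain is grown with compound, and inhibition is calculated relative to solvent-treated cultures.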

[11] = NCI Yeast Anticancer Drug Screen. Data for the mlh1 strain (AID 171);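 note: 0% = growth of vehicle-treated control cultures of the same strain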; settings: S. cerevisiae mlh1 strain growth inhibition, active compounds read high
How it was run: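 Test agents were incubated with yeast bearing a defined DNA damage repair or cell cycle control alteration; values are growth inhibition normalised to vehicle-treated cultures.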

[12] = NCI Yeast Anticancer Drug Screen. Data for the sgs1 strain (AID 173);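 note: 0% = growth of vehicle-only control cultures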; settings: S. cerevisiae sgs1 mutant, active compounds read high
How it was run: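 Strain with an altered DNA repair or cell cycle pathway exposed to compound. Growth then measured. Value = inhibition versus vehicle control.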

[13] = NCI Yeast Anticancer Drug Screen. Data for the mlh1 rad18 strain (AID 175); settings: S. cerevisiae mlh1 rad18 strain growth inhibition, active compounds read high
How it was run: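 A repair-deficient yeast strain is exposed to test compound, and growth is scored relative to vehicle-treated controls.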

[14] = NCI Yeast Anticancer Drug Screen. Data for the rad18 strain (AID 177); settings: S. cerevisiae rad18 mutant growth inhibition, active compounds read high
How it was run: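 DNA-repair-defective yeast; compound treatment; growth inhibition scored against vehicle.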

[15] = NCI Yeast Anticancer Drug Screen. Data for the wt1 strain (AID 149);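 note: 0% = growth of vehicle-treated wt1 cultures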; settings: S. cerevisiae wt1 strain (SPY 50644) growth inhibition, active compounds read high
How it was run: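 The wt1 strain was treated with compounds, and growth was compared with vehicle-treated cultures to give inhibition.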

[16] = at 5.0 µM (retest, dose inferred, filed as 0.5)
[17] = at 50.0 µM (retest, dose inferred, filed as 5.0)

Measured: growth inhibition

Oc1ccc(N=Nc2ccc(Cl)cc2)cc1
active: [1]; at 11.0 µM 97% | [1]; at 33.0 µM 98% | [1]; at 100.0 µM 98% | [2]; at 33.0 µM 98% | [2]; at 100.0 µM 97% | [3]; at 33.0 µM 99% | [3]; at 100.0 µM 99% | [4]; at 11.0 µM 94% | [4]; at 33.0 µM 99% | [4]; [17] 99% | [4]; at 50.0 µM 99.5% | [4]; at 100.0 µM 98% | [5]; at 11.0 µM 90% | [5]; at 33.0 µM 99% | [5]; [17] 98% | [5]; at 50.0 µM 98.2% | [5]; at 100.0 µM 99% | [6]; at 33.0 µM 99% | [6]; at 100.0 µM 98% | [7]; [17] 99% | [7]; at 50.0 µM 98.7% | [8]; at 11.0 µM 97% | [8]; at 33.0 µM 99% | [8]; at 100.0 µM 99% | [9]; [17] 99% | [9]; at 50.0 µM 99.5% | [10]; [16] 81% | [10]; at 11.0 µM 94% | [10]; at 33.0 µM 99% | [10]; [17] 99% | [10]; at 50.0 µM 99.2% | [10]; at 100.0 µM 99% | [11]; at 11.0 µM 77% | [11]; at 33.0 µM 99% | [11]; at 100.0 µM 99% | [12]; at 11.0 µM 87% | [12]; at 33.0 µM 99% | [12]; at 100.0 µM 98% | [13]; [17] 99% | [13]; at 50.0 µM 99.4% | [14]; at 11.0 µM 77% | [14]; at 33.0 µM 99% | [14]; at 100.0 µM 97%
inactive: [1]; at 1.2 µM 3% | [1]; at 3.7 µM 23% | [2]; at 1.2 µM 8% | [2]; at 3.7 µM 12% | [2]; at 11.0 µM 50% | [3]; at 1.2 µM -3% | [3]; at 3.7 µM 4% | [3]; at 11.0 µM 61% | [4]; at 1.2 µM 1% | [4]; at 3.7 µM 30% | [4]; [16] -27% | [5]; at 1.2 µM 8% | [5]; at 3.7 µM 15% | [5]; [16] -13% | [6]; at 1.2 µM 2% | [6]; at 3.7 µM 7% | [6]; at 11.0 µM 60% | [7]; [16] -10% | [8]; at 1.2 µM 25% | [8]; at 3.7 µM 45% | [9]; [16] -6% | [10]; at 1.2 µM 57% | [10]; at 3.7 µM 65% | [11]; at 1.2 µM 4% | [11]; at 3.7 µM 2% | [12]; at 1.2 µM 0% | [12]; at 3.7 µM 7% | [13]; [16] 6% | [14]; at 1.2 µM 0% | [14]; at 3.7 µM 3%

O=[N+]([O-])c1cc(Cl)ccc1S(=O)(=O)c1ccc(Cl)cc1[N+](=O)[O-]
inactive: [1]; at 1.2 µM -25% | [1]; at 3.7 µM -8% | [1]; at 11.0 µM 40% | [15]; at 1.2 µM -13% | [15]; at 3.7 µM -19% | [15]; at 11.0 µM 0% | [3]; at 1.2 µM -29% | [3]; at 3.7 µM -27% | [3]; at 11.0 µM 0% | [4]; at 1.2 µM -31% | [4]; at 3.7 µM -21% | [4]; [16] 14% | [4]; at 11.0 µM 41% | [5]; at 1.2 µM -12% | [5]; at 3.7 µM 10% | [5]; [16] 4% | [5]; at 11.0 µM 20% | [6]; at 1.2 µM -15% | [6]; at 3.7 µM -11% | [6]; at 11.0 µM 25% | [7]; [16] 16% | [8]; at 1.2 µM -2% | [8]; at 3.7 µM -4% | [8]; at 11.0 µM 9% | [9]; [16] 13% | [10]; at 1.2 µM -21% | [10]; at 3.7 µM 7% | [11]; at 1.2 µM -3% | [11]; at 3.7 µM 3% | [11]; at 11.0 µM 44% | [12]; at 1.2 µM -3% | [12]; at 3.7 µM 13% | [12]; at 11.0 µM 35% | [13]; [16] 25% | [14]; at 1.2 µM 8% | [14]; at 3.7 µM 9% | [14]; at 11.0 µM 63%
active: [1]; at 33.0 µM 86% | [1]; at 100.0 µM 78% | [15]; at 33.0 µM 85% | [15]; at 100.0 µM 78% | [3]; at 33.0 µM 84% | [3]; at 100.0 µM 78% | [4]; at 33.0 µM 90% | [4]; [17] 92% | [4]; at 50.0 µM 76.8% | [4]; at 100.0 µM 81% | [5]; at 33.0 µM 89% | [5]; [17] 93% | [5]; at 50.0 µM 83% | [5]; at 100.0 µM 84% | [6]; at 33.0 µM 88% | [6]; at 100.0 µM 81% | [7]; [17] 91% | [7]; at 50.0 µM 84.3% | [8]; at 33.0 µM 82% | [8]; at 100.0 µM 79% | [9]; [17] 91% | [9]; at 50.0 µM 79.9% | [10]; [16] 73% | [10]; at 11.0 µM 80% | [10]; at 33.0 µM 93% | [10]; [17] 94% | [10]; at 50.0 µM 83.7% | [10]; at 100.0 µM 90% | [11]; at 33.0 µM 85% | [11]; at 100.0 µM 80% | [12]; at 33.0 µM 91% | [12]; at 100.0 µM 84% | [13]; [17] 91% | [13]; at 50.0 µM 80.8% | [14]; at 33.0 µM 91% | [14]; at 100.0 µM 87%
